Unmarked numbers belong to inactive results.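 Rule for the calls: active = growth AUC significantly below the DMSO wells by Dunnett test; inactive = the rest.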

This experiment has as its system Community 10. The experiment can be described thus: relative growth (AUC of 72 h growth curve relative to DMSO control, dAUC) (ratio); higher = more growth (less inhibition), active = hit call of the paper. To be noted: 20 µM. As for the experimental part:
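Environmental bacterial isolates (Iceland stream sediment and Silwood Park soil) and whole stream-sediment communities were grown in LB from a 1:100 dilution with each pesticide at 20 µM (1% DMSO). A600 was read hourly for 72 h and the area under a spline-fitted growth curve (AUC) was computed. dAUC is the mean AUC of 3 biological replicates divided by the mean AUC of the DMSO controls. Significance was tested by Dunnett's test against the DMSO control.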
For `CCCSP(=O)(OCC)Oc1ccc(Br)cc1Cl` (stereo not given), the relative growth was 0.705. The result for `CC(C)CC(C)c1sccc1NC(=O)c1cn(C)nc1C(F)(F)F` (stereo not given) reads 0.715; that for `CN/C(=N/CC1CCOC1)N[N+](=O)[O-]` (stereo not given), 0.953. With `CC(C)N1C(=O)N(c2ccccc2)CS/C1=N\C(C)(C)C`, the relative growth was 0.858. The result for `C/C(=N\C#N)N(C)Cc1ccc(Cl)nc1` reads 1.15; that for `CNC(=O)/C=C(\C)OP(=O)(OC)OC`, 0.927. On to `N#Cc1cc(Br)c(O)c(Br)c1`, for which the relative growth was 0.931. Regarding `CS(=O)(=O)c1cc(C(F)(F)F)ccc1C(=O)c1cnoc1C1CC1`, the relative growth is 1.13. As for `O=[N+]([O-])/N=C1\NCCN1Cc1ccc(Cl)nc1`, the relative growth was 1.23. For the compound `CC1(C)C(C=C(Cl)Cl)C1C(=O)OCc1cccc(Oc2ccccc2)c1` (stereo not given), the relative growth is 0.824. Consider `O=C(O)c1nc(Cl)ccc1Cl`, for which the relative growth is 0.892. Consider `CCC(C)(C)C(=O)OC1=C(c2ccc(Cl)cc2Cl)C(=O)OC12CCCCC2`, for which the relative growth is 0.839.

Turning to `CCN(CC)c1nc(C)cc(OP(=S)(OC)OC)n1`, the relative growth was 0.843.

In the case of `CC1(C)CON(Cc2ccccc2Cl)C1=O`, the relative growth is 0.791. Turning to `CNC(=O)c1cc(C#N)cc(C)c1NC(=O)c1cc(Br)nn1-c1ncccc1Cl`, the relative growth was 0.859. Turning to `N#Cc1c[nH]cc1-c1cccc2c1OC(F)(F)O2`, the relative growth was 0.855. In the case of `CC(Oc1ccc(Oc2ncc(C(F)(F)F)cc2Cl)cc1)C(=O)O` (stereo not given), the relative growth was 0.793. Consider `Cc1cc(C(F)(C(F)(F)F)C(F)(F)F)ccc1NC(=O)c1cccc(I)c1C(=O)NC(C)(C)CS(C)(=O)=O`, for which the relative growth was 1.21. For the compound `O=C1C2(Cl)C3(Cl)C4(Cl)C(Cl)(Cl)C5(Cl)C3(Cl)C1(Cl)C5(Cl)C24Cl` (stereo not given), the relative growth was 0.82. In the case of `CNC(=O)c1cc(Cl)cc(C)c1NC(=O)c1cc(Br)nn1-c1ncccc1Cl`, the relative growth was 1.14. For the compound `N#CC(CCc1ccc(Cl)cc1)(Cn1cncn1)c1ccccc1` (stereo not given), the relative growth was 1.09. On to `Nc1c(Cl)c(F)nc(OCC(=O)O)c1Cl`, for which the relative growth was 0.976.

For the compound `COc1cc(OC)nc(NC(=O)NS(=O)(=O)c2ncccc2C(=O)N(C)C)n1`, the relative growth was 1.11. Regarding `COP(=S)(OC)Oc1nc(Cl)c(Cl)cc1Cl`, the relative growth was 0.856. Turning to `COC(=O)N(C(=O)N1CO[C@@]2(C(=O)OC)Cc3cc(Cl)ccc3C2=N1)c1ccc(OC(F)(F)F)cc1`, the relative growth is 0.878. The result for `COC(=O)c1ccccc1S(=O)(=O)NC(=O)Nc1nc(C)nc(OC)n1` reads 1.23; that for `CON(C)C(=O)Nc1ccc(Cl)c(Cl)c1`, 1.03. Turning to `O=C(Nc1ccccc1-c1ccc(Cl)cc1)c1cccnc1Cl`, the relative growth is 1.05.

For the compound `CSc1nc(NC(C)C)nc(NC(C)C)n1`, the relative growth is 0.857. For `CNC(=O)CSP(=S)(OC)OC`, the relative growth is 0.887.

As for `N#CCNC(=O)c1cnccc1C(F)(F)F`, the relative growth was 0.928. For the compound `Fc1ccc(Oc2ccnc3cc(Cl)cc(Cl)c23)cc1`, the relative growth was 0.887. With `CC(C)OC(=O)Nc1cccc(Cl)c1`, the relative growth was 1.17. The result for `CCC(CC)Nc1c([N+](=O)[O-])cc(C)c(C)c1[N+](=O)[O-]` reads 0.687. In the case of `Cc1nc(N(C)C)nc(OC(=O)N(C)C)c1C`, the relative growth is 0.979.

As to `CCOC(=O)CC(SP(=S)(OC)OC)C(=O)OCC` (stereo not given), the relative growth is 0.992. On to `CN(C)C(CSS(=O)(=O)O)CSS(=O)(=O)O`, for which the relative growth was 0.835. As for `CC[C@H]1CCC[C@H](O[C@H]2CC[C@H](N(C)C)[C@@H](C)O2)[C@@H](C)C(=O)C2=C[C@@H]3[C@@H](C=C(C)[C@@H]4C[C@@H](O[C@@H]5O[C@@H](C)[C@H](OC)[C@@H](OC)[C@H]5OC)C[C@@H]34)[C@@H]2CC(=O)O1.CC[C@H]1CCC[C@H](O[C@H]2CC[C@H](N(C)C)[C@@H](C)O2)[C@@H](C)C(=O)C2=C[C@H]3[C@@H]4C[C@H](O[C@@H]5O[C@@H](C)[C@H](OC)[C@@H](OC)[C@H]5OC)C[C@H]4C=C[C@H]3C2CC(=O)O1`, the relative growth is 0.772.

As for `Nc1c([N+](=O)[O-])ccc(Oc2ccccc2)c1Cl`, the relative growth was 0.833. On to `Cc1cc(C)nc(Nc2ccccc2)n1`, for which the relative growth is 1.07.

The record behind these values is the supplement of paper PMC12067926.
